Bioassay records as filed in PubChem.
Shown are actives, neighbours in structure and some others; about 2.7% of the full set was active somewhere.
IDH1 R132H inh: human IDH1 R132H inhibition; O75874; IDH1-R132H enzyme, NADPH consumption, diaphorase/resazurin fluorescence; Potency, µM (titrated, usually from 76.6 µM), for the others: at the highest dose activity change, negative = inhibition, most hits filed as inhibitors; hit rate 0.093% among 390,000; note: potency is the fitted concentration of half-maximal effect; % is set by controls: 0 for no effect and ±100 for the full control effect; nearly all actives have a fitted effect of over 65% in size
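IDH1-R132H (0.5 ug/mL) preincubated 30 min with compound, then NADPH (0.016 mM) and alpha-KG (2 mM) added; 80 min at RT, pH 7.5. Remaining NADPH coupled via diaphorase/resazurin to fluorescence (540/590 nm); concentration-response curves normalized to no-enzyme control.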
Nrf2 activator: activates Nrf2 signaling | Potency, µM (titrated, usually from 46.1 µM), for the others: at the highest dose activation, usual class: activators | AREc32 ARE-luciferase reporter (MCF7-derived line), luminescence, 24 h | hit rate 0.31% among 410,000 | AID 624171; note: potency is the fitted concentration of half-maximal effect; % of control where 0% means no effect; nearly all actives have a fitted effect of over 65% in size
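Reporter line AREc32 (ARE-Fluc), seeded overnight in OPTI-MEM with 5% FBS; compound pin-transferred, 24 hr at 37 deg C, 5% CO2; luminescent read-out.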
A549 tox: kills or reduces viability of A549 cells in Nrf2 counter-screen; hit rate 0.16% among 390,000; Potency, µM (top dose mostly 46 µM), inactives show at the highest dose activity change, negative = cytotoxicity, usual class: inhibitors; A549 ARE-Fluc cells, CellTiter-Fluor viability, 18-24 h; note: potency is the fitted concentration of half-maximal effect; % is set by controls: 0 for no effect and ±100 for the full control effect
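A549 ARE_Fluc cells in 5% FBS OPTI-MEM were exposed to compounds in concentration-response for 18-24 h at 37 deg C. Viability was read by CellTiter-Fluor fluorescence (Ex 405/Em 525) after 30 min, before the luciferase read.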
Nrf2 inh: inhibitors of Nrf2 signaling. A549 ARE-Fluc reporter, luciferase luminescence, 18-24 h. Potency, µM (series often up to 46 µM), without a hit: at the highest dose activity change, negative = inhibition, most hits filed as inhibitors. hit rate 2.1% among 360,000. AID 504444; note: potency is the fitted concentration of half-maximal effect; % is set by controls: 0 for no effect and ±100 for the full control effect; nearly all actives have a fitted effect of over 60% in size
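In this cell-based qHTS, ARE-driven firefly luciferase in A549 cells reports Nrf2 activity; the luminescent signal after BugLite lysis is the measured value, with a prior CellTiter-Fluor read for cell health.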
LDHA inh: LDHA (human) enzyme inhibition | purified LDHA, NADH/diaphorase-resazurin fluorescence; stronger effect = lower value | AID 1347041 | activity change, % (values are at about 110 or 230 µM) | P00338 | hit rate 0.15% among 480,000; in the data active = activity change below about -30%; inconclusive = mostly about -25% to -30%;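 note: plate controls were DMSO wells for no effect and wells without enzyme for full effect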
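Human LDH5 (2 nM) was incubated with 0.06 mM NADH and 0.2 mM pyruvate for 5 min at room temperature in Tris pH 7.4. Remaining NADH was coupled through diaphorase/resazurin, and resorufin fluorescence was read at 0 and 20 min.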
12-LOX inh: inhibitors of human 12S-lipoxygenase ALOX12. purified 12hLO, xylenol orange hydroperoxide absorbance. P18054. hit rate 1.1% among 580,000. Potency, µM (doses to about 108 µM), for the others: at the top dose activity change, negative = inhibition, usual class: inhibitors; note: potency is the fitted concentration of half-maximal effect; % is set by controls: 0 for no effect and ±100 for the full control effect
Target sequence (P18054 whole entry, looked up): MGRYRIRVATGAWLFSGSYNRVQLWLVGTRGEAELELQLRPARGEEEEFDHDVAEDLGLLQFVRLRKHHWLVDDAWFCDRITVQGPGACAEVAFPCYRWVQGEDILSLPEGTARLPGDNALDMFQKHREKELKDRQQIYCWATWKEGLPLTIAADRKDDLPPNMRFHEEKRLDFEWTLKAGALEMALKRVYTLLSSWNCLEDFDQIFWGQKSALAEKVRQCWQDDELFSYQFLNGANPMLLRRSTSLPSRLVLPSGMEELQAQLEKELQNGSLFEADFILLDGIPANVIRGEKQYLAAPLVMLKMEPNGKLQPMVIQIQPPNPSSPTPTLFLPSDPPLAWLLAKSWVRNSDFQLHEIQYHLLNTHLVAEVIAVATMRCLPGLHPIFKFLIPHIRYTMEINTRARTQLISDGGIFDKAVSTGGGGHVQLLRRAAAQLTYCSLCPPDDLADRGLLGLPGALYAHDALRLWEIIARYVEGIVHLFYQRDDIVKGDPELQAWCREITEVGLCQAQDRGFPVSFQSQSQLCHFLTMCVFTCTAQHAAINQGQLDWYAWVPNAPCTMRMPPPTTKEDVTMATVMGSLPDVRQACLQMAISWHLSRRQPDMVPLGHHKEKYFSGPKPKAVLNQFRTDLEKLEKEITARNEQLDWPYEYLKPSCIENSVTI
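Purified human 12hLO at 150 nM in 25 mM Hepes, 0.01% Triton X-100, pH 7.0, preincubated 15 min at room temperature with compound. Reaction started with 40 uM arachidonic acid, 30 min at room temperature. Hydroperoxide measured by Fe-xylenol orange, 573/405 nm absorbance ratio.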
Resorufin autofl: counter-screen for mutant IDH1 inhibitors: fluorescence interference; shares compounds with IDH1 R132H inh; Resorufin detection reagent fluorescence interference, cell-free; inhibition of signal, % at 51.2 µM; 750 tested, under 10 active; AID 623980;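 note: 0% = wells with normal resorufin and full inhibition = wells lacking resorufin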
WT IDH1 inh: selectivity of mutant IDH1 inhibitors: human wild-type IDH1. shares compounds with IDH1 R132H inh. WT IDH1 enzyme, NADPH diaphorase/resazurin fluorescence. Potency, µM (top dose mostly 115 µM), for inactives: at the highest dose activity change, negative = inhibition, actives largely listed as inhibitors. hit rate 9% among 750. AID 623995;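 note: potency is the fitted concentration of half-maximal effect; 0% = full WT IDH1 enzyme control and full inhibition = no enzyme wells; nearly all actives have a fitted effect of over 55% in size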
IDH1 R132H conf: confirmation of human mutant IDH1 inhibitors; shares compounds with IDH1 R132H inh; IDH1 R132H enzyme, NADPH diaphorase/resazurin fluorescence; Potency, µM (titrated, usually from 76.6 µM), for inactives: at the top dose activity change, negative = inhibition, hits mostly inhibitors; hit rate 83% among 750; AID 624002; note: potency is the fitted concentration of half-maximal effect; nearly all actives have a fitted effect of over 50% in size
* hit, by the source's call; i = inactive; ? = inconclusive; . = no result given. Unless noted, calls come from the whole dose curve; as a rule, active = well fitted curve in the direction sought with a large enough effect; inconclusive = small, poorly fitted or top-dose-only effect, or another doubt; inactive = no such curve, though single readings can be large; an effect the other way counts as inactive or inconclusive.

SMILES	IDH1 R132H inh	Nrf2 activator	A549 tox	Nrf2 inh	LDHA inh	12-LOX inh	Resorufin autofl	WT IDH1 inh	IDH1 R132H conf
O=C(O)c1cc(-c2ccc(-c3c(-c4ccc5c(c4)OCO5)noc3-c3ccsc3)cc2)nc2ccccc12	45µM*	4%	-2%	?	-6	?	4	?	20µM*
COc1ccc2c(COC(=O)c3n[nH]c4ccccc34)cc(=O)oc2c1	2%	6%	-7%	.	-2	-22%	.	.	.
Cc1ccc2[nH]c(=O)c3cc(C(=O)N(C)c4ccc(C)c(C)c4)sc3c2c1	52µM*	-1%	-8%	-27%	-3	2%	0	-12%	16µM*
COc1ccc(CCC(=O)Oc2ccc3ccc(OC)cc3c2)cc1	.	.	.	.	-22	-41%	.	.	.
COc1ccc2c(Sc3ccc(Cl)cc3)c(C(=O)N3CCC(C)CC3)[nH]c2c1	19%	6%	9%	?	2	?	.	.	.
O=C(Nc1cc(C(F)(F)F)ccc1Cl)C1(F)C(F)(F)C(F)(F)C(F)(F)C(F)(F)C1(F)F	.	.	.	.	7	?	.	.	.
Cc1ccc2nc3c(nc2c1C)C(O)=C3O	?	0%	-2%	0%	0	265%	-6	63%	45µM*
Cc1cnc(C(=O)Oc2ccc3oc4ccccc4c3c2)cn1	.	.	.	.	1	?	.	.	.
COc1ccc(NC(=O)Cc2ccc(C)cc2)cc1S(=O)(=O)N1CCCCC1	0%	0%	-2%	-20%	0	182%	.	.	.
Cc1cc(C(C)(C)C)oc1C(=O)NCCCNC(=O)c1oc(C(C)(C)C)cc1C	?	0%	-6%	-10%	-4	385%	-3	?	11µM*
O=C(Nn1c(C2CCCCC2)nc2ccccc2c1=O)c1ccc([N+](=O)[O-])cc1	?	4%	?	23µM*	-1	-7%	6	1%	-30%
Cc1c(O)ccc2c(CN(C)CC(=O)Nc3cccc4ccccc34)cc(=O)oc12	.	.	.	.	4	?	.	.	.
Cc1cccc2c(C(=O)O)cc(-c3cccs3)nc12	.	.	.	.	7	-22%	.	.	.
C[C@H](CO)N1C[C@H](C)[C@@H](CN(C)Cc2ccc(C(=O)Nc3ccccc3N)cc2)Oc2c(NC(=O)C3CCCCC3)cccc2C1=O	40µM*	18%	-10%	-2%	4	-4%	-14	?	28µM*
COc1ccc(NC(=O)c2c[nH]n3c(=O)cc(C4CCN(C(=O)OC(C)(C)C)CC4)nc23)cc1Cl	41µM*	1%	-2%	-2%	-16	40µM*	-5	32µM*	20µM*
CCOC(=O)C(=NC(C)CC)NNc1cccc(C(F)(F)F)c1 (centres undefined)	9%	3%	15%	6%	2	?	.	.	.
CC(C)(C)OC(=O)N1CCC(c2cc(=O)n3[nH]cc(C(=O)Nc4ccc(F)c(Cl)c4)c3n2)CC1	?	0%	3%	-1%	-3	-19%	-8	?	10µM*
COc1ccc(Cl)cc1C(=O)Nc1ccc2nc(Nc3cccc(Cl)c3)cc(C)c2c1	-4%	0%	-2%	5%	-1	-18%	.	.	.
COc1ccc(-c2nc(C#N)c(N3CCN(Cc4ccccc4)CC3)o2)cc1OC	.	.	.	.	-11	4%	.	.	.
CCNC(=O)CN(CC)C(=O)c1cc2c(OC)cc(OC)c(OC)c2[nH]1	.	.	.	.	71	?	.	.	.
COc1ccc(-c2cc(Nc3ccc(Br)cc3)nc(C)n2)cc1	.	.	.	.	7	?	.	.	.
Cc1cc(C)cc(N(CC(=O)NC2CCCCC2)C(=O)c2ccc(C)s2)c1	?	-1%	-24%	?	-11	-15%	3	2%	20µM*
Cn1ncc2c(Nc3ccc(Br)cc3)nc(Nc3ccc(Br)cc3)nc21	33µM*	7%	-10%	-29%	-8	-2%	-4	4%	11µM*
COc1ccc(C2C(C#N)=C(SCC(=O)c3ccccc3)NC3=C2C(=O)CC(C)(C)C3)cc1OC (centres undefined)	.	.	.	.	3	?	.	.	.
CCOc1ccc(NC(=O)NC(C)c2ccc(Cl)s2)cc1 (centres undefined)	.	.	.	.	2	?	.	.	.
SMILES	IDH1 R132H inh	Nrf2 activator	A549 tox	Nrf2 inh	LDHA inh	12-LOX inh	Resorufin autofl	WT IDH1 inh	IDH1 R132H conf
CC(=O)Oc1ccc(C(=O)Nc2cccc(C(=O)c3ccc(C)c(C)c3)c2)cc1	?	0%	-11%	?	-4	-8%	1	2%	10µM*
COc1ccc(C(=O)NCc2c(C)nn(Cc3ccccc3)c2C)cc1S(=O)(=O)N1CCOCC1	2%	-1%	-15%	-27%	-5	6%	.	.	.
[N-]=C=C1C(=O)NC(=O)C([n+]2ccc(-c3ccncc3)cc2)C1c1ccccc1C(F)(F)F (centres undefined)	4%	4%	-1%	3%	31	?	.	.	.
CCN(CC)S(=O)(=O)c1cc(C(=O)Nc2c(C)cc(C)cc2Cl)ccc1C	.	.	.	.	-6	23%	.	.	.
COc1ccc(C(=O)Nc2cc(-c3nc4ccccc4o3)ccc2OC)cc1Cl	.	.	.	.	-4	-69%	.	.	.
Cc1cc(NC(=O)CCC(=O)N(c2ccccc2)C(C(=O)NC2CCCC2)c2ccc(F)cc2)no1 (centres undefined)	?	0%	-1%	-19%	-13	-18%	-6	-4%	?
